# Compound activity deposited in PubChem BioAssay by National Center for Advancing Translational Sciences (NCATS).
# ELG1 genotoxic: induces genotoxicity in HEK293T cells with luciferase-tagged ELG1; HEK293T ELG1-luciferase reporter, luminescence, 16 h; AID 504466; Potency, µM (series often up to 46 µM), inactives show at the highest dose activity change, positive = activation, hits mostly activators; actives 1.3% (n = 330,000); further: % of control where 0% means no effect; nearly all actives have a fitted effect of over 60% in size
#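 Quantitative HTS format in 1536-well plates. HEK293T ELG1-luciferase reporter cells receive test compound and are incubated 16 hr at 37 °C, 5% CO2; ONE-Glo added, 30 min room temperature, then luminescence read.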
# SMN2 splice up: enhancers of SMN2 splice variant expression; HEK293 SMN2-luciferase splicing reporter, luminescence, 30-36 h; Potency, µM (top dose mostly 46.1 µM), for inactives: at the top dose activity change, positive = activation, most hits filed as activators; actives 2.8% (n = 210,000); AID 1458; further: % of control where 0% means no effect; nearly all actives have a fitted effect of over 55% in size
#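 HEK293 cells carry an SMN2 […]–luciferase reporter in which exon 7 inclusion puts luciferase in frame. Cells were plated 10-12 h before compound addition, then incubated 30-36 h at 37C. ONE-Glo luminescence was read; sodium butyrate at 4.5 mM final served as control.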
# FLuc modulator: inhibits or activates purified firefly luciferase, miR-21 counter-screen. Potency, µM (series often up to 57.5 µM), for inactives: top-dose activity change, negative = inhibition, most hits filed as inhibitors. P08659. actives 6.9% (n = 360,000). purified FLuc, Km substrates, luminescence inhibition;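 further: plate controls were vehicle for no effect and reference inhibitor for full effect; nearly all actives have a fitted effect of over 55% in size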
# Target sequence (P08659 whole entry, looked up): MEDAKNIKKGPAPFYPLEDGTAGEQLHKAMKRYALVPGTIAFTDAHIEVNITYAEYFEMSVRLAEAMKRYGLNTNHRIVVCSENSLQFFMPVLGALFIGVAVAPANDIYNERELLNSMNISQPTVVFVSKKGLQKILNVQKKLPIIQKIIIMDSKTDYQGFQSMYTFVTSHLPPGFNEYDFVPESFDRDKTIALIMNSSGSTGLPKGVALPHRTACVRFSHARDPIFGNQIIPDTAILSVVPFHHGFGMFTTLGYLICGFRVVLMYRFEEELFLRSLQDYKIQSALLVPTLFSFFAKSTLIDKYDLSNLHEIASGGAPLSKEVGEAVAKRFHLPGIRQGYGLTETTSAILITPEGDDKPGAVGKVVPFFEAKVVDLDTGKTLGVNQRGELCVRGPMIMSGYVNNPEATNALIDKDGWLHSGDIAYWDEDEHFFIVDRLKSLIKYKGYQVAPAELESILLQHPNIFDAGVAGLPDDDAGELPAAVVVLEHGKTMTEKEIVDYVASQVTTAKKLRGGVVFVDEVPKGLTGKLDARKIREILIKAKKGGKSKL
#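 Purified P. pyralis luciferase (10nM final) with 10uM D-luciferin and 10uM ATP (Km levels) in 50mM Tris acetate pH 7.5, 10mM Mg acetate, 0.01% Tween-20, 0.05% BSA; qHTS 6-point titration, ~60 µM downward; luminescence read.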
# Rab9 promoter act: activators of Rab9 promoter | Huh7 Rab9 promoter-luciferase reporter, luminescence, 24 h | Potency, µM (series often up to 9.22 µM), inactives show at the highest dose activation, negative = inhibition, usual class: activators | actives 2.8% (n = 320,000) | AID 485297; further: % of control where 0% means no effect; nearly all actives have a fitted effect of over 60% in size
#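 Rab9 promoter-driven luciferase in stably transfected Huh7 cells; 1500 cells/well rested 2 h, exposed to compound in DMSO for 24 h at 37 °C, 5% CO2. Luminescence read 10 min after adding luciferase reagent at ambient temperature.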
# NPC1 prom act: activators of NPC1 promoter; Huh7 NPC1 promoter luciferase reporter, 24 h; Potency, µM (top dose mostly 9.22 µM), inactives show at the highest dose activation, usual class: activators; actives 2.4% (n = 320,000); further: % of control where 0% means no effect; nearly all actives have a fitted effect of over 60% in size
#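 Cells: Huh7 expressing luciferase under the NPC1 promoter, 1500/well. Seeded 2 h, compound added, incubated 24 h at 37 °C. Luciferase reagent, 10 min ambient, then luminescence.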
# Luc counter: Kinase-Glo luciferase inhibition (counter-screen) | Q27757 | Kinase-Glo luciferase, ATP luminescence, 8 min | Potency, µM (titrated, usually from 38.3 µM), inactives show at the highest dose activity change, negative = inhibition, usual class: inhibitors | actives 0.28% (n = 200,000) | AID 1379; further: on the % scale 0 is the no-effect control and ±100 the full control effect; nearly all actives have a fitted effect of over 60% in size
#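 Compounds were added to a substrate mix at pH 7.2 (50 mM imidazole, 10 uM ATP, within the enzyme's linear range), followed by Kinase-Glo detection reagent; luminescence was measured after 8 minutes at ambient temperature.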
# * marks the source's active call; other numbers are inactive results; ? = inconclusive; / = not tested or not shown; [ ] = remark or other dose. Most compounds without a hit are left out; they make up all but 7.3% or so of the library. The call rests on the fitted dose curve; in most records, active means well fitted curve in the direction sought with a large enough effect; inconclusive means small, poorly fitted or top-dose-only effect, or another doubt; inactive means no such curve, though single readings can be large; an effect the other way counts as inactive or inconclusive. Potency means the concentration at half of the fitted maximal effect.
SMILES,ELG1 genotoxic,SMN2 splice up,FLuc modulator,Rab9 promoter act,NPC1 prom act,Luc counter
Cc1ccnc(NC(=O)COc2ccc3oc4c(c3c2)CCCC4)c1,?,-21%,4.3µM*,5%,17%,4%
COc1ccc(C(=O)Nc2ccc3c(c2)nc(CCNC(C)=O)n3C)cc1,18µM*,?,12µM*,?,2.8µM*,0%
CC1(C)OC(=O)C(=Cc2ccc(-c3ccc(S(N)(=O)=O)cc3)o2)C(=O)O1,?,4%,11µM*,1%,-4%,-1%
Cc1nc2cc(NC(=O)C3COc4ccccc4O3)ccc2s1 (stereo not given),?,/,12µM*,?,?,-8%
O=C1O[C@@H]([C@H](O)[C@H](O)[C@H](O)CO)[C@@H](O)[C@@H]1O,/,-8%[9.22 µM],/,/,/,-6%[7.66 µM]
CCOc1ccc(/C=C/C(=O)OCC(=O)Nc2cccc(S(=O)(=O)N3CCCC3)c2)cc1,-1%,/,2.1µM*,-1%,-1%,/
O=C(O)c1cc(S(=O)(=O)O)cc(Nc2c3ccccc3nc3ccccc23)c1O,-4%,/,8.5µM*,-5%,4%,/
CCOC(=O)c1ccc(N=Cc2c(O)c3ccccc3oc2=O)cc1,-2%,/,?,-2%[1.84 µM],-9%,/
Cc1ccc(-n2cc(CNCCCn3ccnc3C)c(-c3ccc(F)cc3)n2)cc1,1%,/,24µM*,-4%,-2%,/
O=C(NCCCn1ccnc1)c1cn(-c2ccccc2)nc1-c1ccc(F)cc1,5%,12%,11µM*,9%,9%,-3%
CCN(CC)c1ccc(/C=N/NC(=O)c2ccco2)c(O)c1,23µM*,/,5.4µM*,-17%,-5%,/
O=C(CN1C(=O)c2ccccc2S1(=O)=O)c1ccc(F)cc1,-6%,/,13µM*,?,?,/
CCC(=O)Nc1ccc(NC(=O)c2ccccc2)nc1,?,4µM*,6µM*,0.45µM*,1.3µM*,-15%
O=C(COC(=O)COc1ccccc1F)Nc1ccc(Cl)cn1,-2%,/,-8%,-2%,-2%,/
COc1cc(NC2c3ccccc3C(=O)N2c2cc(C)ccn2)cc(OC)c1OC (stereo not given),?,-3%,-3%,9%,0%,-4%
Cc1ccc(NC(=O)CSc2nnc(NC(=O)NC3CCCCC3)s2)cc1,/,/,0.95µM*,/,/,/
COc1ccc(C(=O)OCc2cc(=O)n3nc(-c4cccs4)sc3n2)cc1,/,/,-1%,/,/,/
CCOC(=O)/C(=N\Nc1ncnc2ccccc12)c1ccc(C)cc1,?,/,12µM*,?,?,/
Cc1cc(C)c(NC(=O)C2CCN(C(=O)N3CCOc4ccccc43)CC2)c(C)c1,/,/,4%,/,/,/
CCOc1cccc2cc(-c3nc(-c4ccc(Cl)cc4)c(C)s3)c(=O)oc12,/,/,-1%,/,/,/
CN1C(=O)c2cccc3c(S(=O)(=O)Nc4cccc(C(=O)O)c4)ccc1c23,/,-13%,?,/,/,/
N#CC1=C(N)Oc2n[nH]c(-c3ccccc3)c2C12C(=O)Nc1ccccc12 (stereo not given),0%,5.6µM*,-1%,-5%,1%,-1%
O=C(Nc1ccc(-c2csc(Nc3cccc(C(F)(F)F)c3)n2)cc1)c1ccccc1,-11%,/,-1%,-11%,0%,/
O=C(COc1ccc2ccccc2c1)NC1CC(=O)N(c2cccc(F)c2)C1 (stereo not given),/,/,-2%,/,/,/
COC(=O)CCn1nnc(-c2cccs2)n1,0%,-7%,-1%,-4%,-2%,-1%
SMILES,ELG1 genotoxic,SMN2 splice up,FLuc modulator,Rab9 promoter act,NPC1 prom act,Luc counter
Cc1ccc(N/C=C/C(=O)C(C)(C)C)c(O)c1,10%,4%,19µM*,17%,4%,1%
COc1ccc(OC)c(/C=C2\SC(N3CCCCC3)=NC2=O)c1,0%,/,19µM*,-5%,21%,/
O=C(Nc1ccccn1)c1cc(-c2ccc(Cl)s2)nc2ccccc12,-3%,/,?,-2%,2%,/
Cc1ccc(CCNC(=O)c2ccc3c(c2)c(C)c(C)n3Cc2ccccc2)cc1,/,/,-9%,/,/,/
COc1ccc(CNC(=O)c2cc3c(=O)[nH]c4ccccc4c3n2C)c(OC)c1,/,3%,-7%,/,/,/
COc1ccc(C(=O)Nc2ccc(S(=O)(=O)Nc3onc(C)c3C)cc2)cc1,3%,3%,21µM*,-6%,0%,2%
Cc1cc(N2CCN(c3ccccc3)CC2)nc2ccccc12,4%,/,15µM*,14%,11%,/
CCOC(=O)C(=O)Nc1cc(C)on1,?,/,1.7µM*,1.6µM*,2.8µM*,13µM*
Cc1c(C(N)=O)nnn1-c1ccc(Br)cc1,/,/,-2%,/,/,/
Cc1ccc(C)c(NC(=O)CSc2ncc3c(n2)-c2ccccc2N(Cc2ccccc2C)S3(=O)=O)c1,/,/,-2%,/,/,/
COc1ccc(C(=O)Nc2ccc(OCC(=O)N3CCOCC3)cc2)c(OC)c1OC,11%,/,13µM*,7%,-1%,/
CCCn1c(=N)c(C(=O)NC2CCCCC2)cc2c(=O)n3cc(C)ccc3nc21,/,-5%,-1%,/,/,/
Nc1nonc1C(=O)N/N=C/c1cc2c(cc1Br)OCO2,16%,/,?,-1%,-6%,/
O=C(N/N=C/C(Br)=C/c1ccccc1)c1ccc([N+](=O)[O-])cc1,0%[9.26 µM],/,2%,0%,-1%,/
CCOc1ccccc1/C=N/Nc1ccnc(=O)[nH]1,7%,/,-3%,-5%[1.84 µM],5%,/
CCOC(=O)COc1ccsc1C(=O)OC,0%,0%,0%,3%,2%,-2%
CCCn1cccc(C(=O)Nc2ccc(OC)cc2)c1=O,3%,/,?,?,?,/
N/C(=N\OC(=O)c1ccco1)c1ccccc1,?,22µM*,6.7µM*,9%,21%,?
CCOc1ccc(-c2cc(N3C(=O)Nc4ccccc4N3O)on2)cc1,2%,16%,2.4µM*,16%,15%,-1%
O=C1/C(=C\c2cccnc2)Sc2ccccc21,?,13%,6.7µM*,2%,0%,-8%
COc1ccc(C(=O)Nc2ccc(C(=O)NCCc3ccccc3)cc2)cc1,6%,/,-6%,-2%,-3%,-1%
CC(=O)c1sc(-c2ccc(Cl)cc2)nc1C,?,27%,?,?,26%,-3%
CN(C)c1ccc(/C=C2/C=C(c3ccc4c(c3)CCCC4)OC2=O)cc1,0%,/,-19%,-4%,-5%,/
Cc1cc(NC(=O)c2ccc3c(c2)OCCO3)no1,0.65µM*,3.5µM*,1.2µM*,0.45µM*,?,-14%
